Calls of active or inactive are those of the source.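 Rule for the calls: active = translocation seen by eye under the microscope after immunostaining of patient fibroblasts; inconclusive = translocation result judged unclear; inactive = no translocation seen.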

The test has as its target Lysosomal alpha-glucosidase (Homo sapiens) (UniProt P10253). Description: qHTS for Activators of Human alpha-Glucosidase as a Potential Chaperone Treatment of Pompe Disease: Fibroblast Translocation. The following applies: Pompe patient fibroblasts, GAA immunostaining lysosomal translocation, 6 d. An excerpt: Alpha-glucosidase is responsible for hydrolysis of terminal, non-reducing 1,4-linked alpha-D-glucose residues with release of alpha-D-glucose. It is a lysosomal hydrolase that is required for the degradation of a small percentage (1-3%) of cellular glycogen in human. Deficiency of this enzyme results in glycogen-storage disease type II (GSDII), also referred to as Pompe disease, an autosomal recessive disorder. Structurally normal glycogen is accumulated in lysosomes and cytoplasm in affected patients, primarily in muscle tissues. Excessive glycogen storage within lysosomes may interrupt normal functioning of other organelles and leads to cellular injury. In turn, this leads to enlargement and dysfunction of the entire organ involved (eg, cardiomyopathy and muscle weakness). It has reported that the improper folding and trafficking of alpha-glucosidase resulting from the genetic mutations may account for a significant number of Pompe patients. […] We optimized this alpha-glucosidase assay in 1536-well plate format for identifying the novel small molecule inhibitors with the structures other than the sugar analogs in order to develop the new pharmacological chaperones. Validated hits were tested in this fibroblast translocation assay that measures fluorescence through immunostaining Pompe patient derived fibroblasts. NIH Chemical Genomics Center [NCGC] […]
Take `CCCN1CNc2c(c(=O)[nH]c(=S)n2Cc2ccc(OC)c(OC)c2)C1`: the outcome was “active; yes”.

Source of the values: PubChem BioAssay AID602122 (National Center for Advancing Translational Sciences (NCATS), 2011).
